Source: PubChem BioAssay (NCATS)
Records with an inconclusive call do not appear. Where a call stands in place of a potency, no number is given. A number with no mark means an inactive call. Activity calls are given as the source filed them. The call rests on the fitted dose curve; in most records, active means well fitted inhibition curve with a large enough effect; inconclusive means small, poorly fitted or top-dose-only effect; inactive means flat fitted curve, though single readings scatter.

Assays:
[1] = tested on: PC49; experiment: qHTS profiling for inhibitors of Plasmodium falciparum proliferation (AID 504749); further: potency means the concentration at half of the fitted maximal effect; details: P. falciparum in erythrocytes, SYBR Green DNA, 72 h; series mostly up to 28.7 µM
Outline: (§1)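 Three-day growth assay of blood-stage parasites in erythrocytes (0.3% parasitemia, 2.5% hematocrit) at 37 C, 5% CO2, quantified by SYBR Green DNA staining after overnight detergent lysis.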

[2] = tested on: SC27B; experiment: as above; details: P. falciparum in erythrocytes, SYBR Green DNA, 72 h; series mostly up to 28.7 µM
Outline: as §1

[3] = tested on: TAB109; experiment: as above; details: P. falciparum in erythrocytes, SYBR Green DNA, 72 h; series mostly up to 28.7 µM
Outline: as §1

[4] = tested on: TAB113; experiment: as above; details: P. falciparum in erythrocytes, SYBR Green DNA, 72 h; series mostly up to 28.7 µM
Outline: as §1

[5] = tested on: TAB165; experiment: as above; details: P. falciparum in erythrocytes, SYBR Green DNA, 72 h; series mostly up to 28.7 µM
Outline: as §1

[6] = tested on: W2; experiment: as above; details: P. falciparum in erythrocytes, SYBR Green DNA, 72 h; series mostly up to 28.7 µM
Outline: as §1

[7] = tested on: CRL-7250; experiment: Cytotoxic Profiling of Annotated Libraries Using Quantitative High-Throughput Screening (AID 1296008); details: Five cell lines viability, CellTiter-Glo ATP luminescence, 48-72 h; active compounds read low
Outline: (§2)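 Cytotoxicity was measured as CellTiter-Glo ATP luminescence, read after 10 min at room temperature. Compound treatment of the cells lasted 48 or 72 hr at 37 degrees Celsius in a qHTS format.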

[8] = tested on: HEK293; experiment: as above; details: Five cell lines viability, CellTiter-Glo ATP luminescence, 48-72 h; active compounds read low
Outline: as §2

[9] = tested on: HaCat; experiment: as above; details: Five cell lines viability, CellTiter-Glo ATP luminescence, 48-72 h; active compounds read low
Outline: as §2

[10] = tested on: KB-3-1; experiment: as above; details: Five cell lines viability, CellTiter-Glo ATP luminescence, 48-72 h, active compounds read low
Outline: as §2
Further: nearly all actives have a fitted effect of over 60% in size.

SMILES | Potency [1] | Potency [2] | Potency [3] | Potency [4] | Potency [5] | Potency [6] | max response [7] [%] | max response [8] [%] | outcome [9] | max response [10] [%] | max response [9] [%] | outcome [7] | outcome [8]
CCOC(=O)c1cccnc1 | inactive | inactive | inactive | inactive | inactive | inactive | -2.26 | -0.734 | inactive | 2.38 |  |  | 
c1ccc2[nH]ccc2c1 | inactive | inactive | inactive | inactive | inactive | inactive | 4.59 | -5.55 | inactive | -2.84 |  |  | 
CCc1nnc(NS(=O)(=O)c2ccc(N)cc2)s1 | inactive | inactive | inactive | inactive | inactive | inactive | 4.08 | -0.578 | inactive | 7.07 |  |  | 
CC(C)CCOC(=O)c1ccc(N(C)C)cc1 | inactive | inactive | inactive | inactive | inactive | inactive | -21 | -23.8 |  | 11.7 | -5.98 |  | 
COc1ccc2cc(CCC(C)=O)ccc2c1 | inactive | inactive | inactive | inactive | inactive | inactive |  |  | inactive | -1.62 |  | inactive | inactive
Cc1c(NC(=O)c2cccnc2)c(=O)n(-c2ccccc2)n1C | inactive | inactive | inactive | inactive | inactive | inactive | -9.05 | 0.504 | inactive | -0.639 |  |  | 
O=c1[nH]c(=O)c2ccccc2o1 | inactive | inactive | inactive | inactive | inactive | inactive |  | 1.22 | inactive | -4.12 |  | inactive | 
CC(=O)Nc1ccccc1 | inactive | inactive | inactive | inactive | inactive | inactive | 2.87 | -7.78 | inactive | 12.7 |  |  | 
CN1CCCN=C1COC(=O)C(O)(c1ccccc1)C1CCCCC1 (stereo unspecified) | inactive | inactive | inactive | inactive | inactive | inactive | -8.2 | -8.47 | inactive | -13.9 |  |  | 
CCCC(O)C(CC)CO (stereo unspecified) | inactive | inactive | inactive | inactive | inactive | inactive | -3.08 | -1.45 |  | 9.23 | -9.38 |  | 
CC(N)CCCC(C)(C)O (stereo unspecified) | inactive | inactive | inactive | inactive | inactive | inactive | -9.12 | -17.6 | inactive | 2.21 |  |  | 
Cc1c(C)c2c(c(C)c1OC(=O)c1cccnc1)CC[C@@](C)(CCC[C@H](C)CCC[C@H](C)CCCC(C)C)O2 | inactive | inactive | inactive | inactive | inactive | inactive |  | -1.31 |  | 1.29 | 0.9 | inactive | 
CCCOC(=O)c1ccc(N)cc1 | inactive | inactive | inactive | inactive | inactive | inactive |  |  |  | 1.99 | -1.1 | inactive | inactive
COc1nccnc1NS(=O)(=O)c1ccc(N)cc1 | inactive | inactive | inactive | inactive | inactive | inactive | 3.15 | 4.9 | inactive | -12 |  |  | 
CCCCCCCCCCCCCCCCC(C(=O)O)C(O)(CC(=O)O)C(=O)O (stereo unspecified) | inactive | inactive | inactive | inactive | inactive |  |  |  |  | 6.88 | 2.76 | inactive | inactive
O=C(CCBr)N1CCN(C(=O)CCBr)CC1 | inactive | inactive | inactive | inactive | inactive | inactive | -5.81 | 0.232 |  | -5.88 | -10.3 |  | 
CNc1c2c(nn1C)CCCC2 | inactive | inactive | inactive | inactive | inactive | inactive | 2.3 | -6.59 | inactive | -8.03 |  |  | 
CC1CC(OC(=O)c2ccccc2O)CC(C)(C)C1 (stereo unspecified) | inactive | inactive | inactive | inactive | inactive |  | -4.46 |  | inactive | -9.15 |  |  | inactive

SMILES | Potency [1] | Potency [2] | Potency [3] | Potency [4] | Potency [5] | Potency [6] | max response [7] [%] | max response [8] [%] | outcome [9] | max response [10] [%] | max response [9] [%] | outcome [7] | outcome [8]
CC(=O)Nc1ccc(C(=O)O)cc1 | inactive | inactive | inactive | inactive | inactive | inactive | -0.409 |  |  | -6.78 | 3.25 |  | inactive
O=C(O)c1cc(=O)c2ccccc2o1 | inactive | inactive | inactive | inactive | inactive |  | 2.58 | -0.978 | inactive | -5.78 |  |  | 
O=C(OOC(=O)c1ccccc1)c1ccccc1 | inactive | inactive | inactive | inactive | inactive | inactive |  | 2.9 |  | -3.15 | -8.52 | inactive | 
O=C(/C=C/c1ccccc1)OCc1ccccc1 | inactive | inactive | inactive | inactive | inactive | inactive | 1.75 | -4.12 | inactive | 21.2 |  |  | 
CNCc1ccccc1 | inactive | inactive | inactive | inactive | inactive | inactive | 4.71 |  |  | -4.93 | -18.5 |  | inactive
CC(=O)N[C@@H](Cc1ccc(O)cc1)C(=O)O | inactive | inactive | inactive | inactive | inactive |  | -1.56 | -2.21 | inactive | -4.16 |  |  | 
Nc1ccc(C(=O)Oc2ccccc2)c(O)c1 | inactive | inactive | inactive | inactive | inactive | inactive | 2.06 | 0.228 |  | -4.49 | -1.24 |  | 
COC(=O)c1ccc(O)cc1 | inactive | inactive | inactive | inactive | inactive | inactive | 1 | 3.26 | inactive | 0.911 |  |  | 
O=S1(=O)OC(c2ccc(O)cc2)(c2ccc(O)cc2)c2ccccc21 | inactive | inactive | inactive | inactive | inactive | inactive |  | -9.72 | inactive | 15.7 |  | inactive | 
COc1ccc(NS(=O)(=O)c2ccc(N)cc2)nn1 | inactive | inactive | inactive | inactive | inactive | inactive | 3.69 |  | inactive | 14.2 |  |  | inactive
CCCCCCCC(=O)OCC(O)CO (stereo unspecified) | inactive | inactive | inactive | inactive | inactive | inactive | -18.7 | -8.91 |  | -2.18 | -12 |  | 
Cc1cccc(C(=O)O)c1O | inactive | inactive | inactive | inactive | inactive | inactive | -0.667 | -2.23 | inactive | 2.2 |  |  | 
CCCCCCCCCCOc1cc2c(=O)c(C(=O)OCC)c[nH]c2cc1OCC | 7.9 nM (active) | 2.5 nM (active) | 2.5 nM (active) | 2.8 nM (active) | 1.3 nM (active) | 1.7 nM (active) |  |  |  | 7.91 | -5.57 | inactive | inactive
COc1ccc(C(=O)NCc2ccc(OCCN(C)C)cc2)cc1OC | inactive | inactive | inactive | inactive | inactive | inactive |  | -0.933 | inactive | 3.28 |  | inactive | 
CC(C)C[C@@H](N)C(=O)O | inactive | inactive | inactive | inactive | inactive | inactive | -5.17 |  |  | 12.7 | 4.82 |  | inactive
O=C(O)c1ccc[n+]([O-])c1 | inactive | inactive | inactive | inactive | inactive | inactive |  | -0.144 | inactive | -1.65 |  | inactive | 
O=C(O)c1ccccc1OP(=O)(O)O | inactive | inactive | inactive | inactive | inactive | inactive | 3.34 | 2.49 | inactive | 12.4 |  |  | 
CC1CCc2cc(F)cc3c(=O)c(C(=O)O)cn1c23 (stereo unspecified) | inactive | inactive | inactive | inactive | inactive | inactive |  | -3.78 | inactive | -6.7 |  | inactive | 
